# High-throughput results (PubChem)
# Shown are actives, neighbours in structure and some others; about 6.7% of the full set was active somewhere.
# Tcruzi prolif: T. cruzi proliferation inhibition. T. cruzi beta-gal in NIH3T3, GalScreen luminescence, 90 h. inhibition, % at 8.34 µM. actives 5.9% (n = 77,000). AID 624255;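 active = mean inhibition above about 93%, with at least 55% of replicates each passing it, limit read from the data, passing the limit was not always enough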
# Pf Dd2 growth: inhibitors of Plasmodium falciparum Dd2 growth; P. falciparum Dd2 growth, SYBR Green, 72 h; stronger effect = lower value; activity change, % at 10 µM; actives 2.3% (n = 94,000); in the data active = activity change below about -80%
# C diff growth: inhibitors of Clostridium difficile growth. Clostridium difficile clinical isolate growth, OD600, 24 h; stronger effect = lower value. growth activity, negative = inhibition, % at 16 µg/mL (by protocol). actives 0.25% (n = 86,000). AID 1259249;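 active = mean growth activity at or below -80% and every replicate also at or below -80%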;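 also: 0% = DMSO wells and -100% = levofloxacin 16 µg/mL wells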
# * hit, by the source's call; i = inactive; x = no result shown.
SMILES,Tcruzi prolif,Pf Dd2 growth,C diff growth
C[C@@H]1CN([C@H](C)CO)C(=O)c2cccc(NS(=O)(=O)c3ccccc3)c2O[C@@H]1CN(C)Cc1ccc(C(=O)Nc2ccccc2N)cc1,x,-85*,7
COc1ccc(S(=O)(=O)Nc2ccc3c(c2)CC(=O)N([C@H](C)CO)C[C@@H](C)[C@@H](CN(C)Cc2ccc(C(=O)O)cc2)O3)cc1,-5,5,-6
O=C(Nc1ccccc1)N1CCCCN2[C@H](CO)[C@H](c3ccc(C#Cc4ccccc4)cc3)[C@H]2C1,76,-48,-101*
N#C[C@@H]1[C@@H](c2ccc(-c3ccncc3)cc2)[C@@H](CO)N1C(=O)C1CCC1,-1,20,6
COc1ccc(-c2ccc([C@@H]3[C@H]4CN(C(=O)C5CCCC5)CC(=O)N4[C@H]3CO)cc2)cc1,x,-66,-4
C[C@H](O)C#Cc1ccc2c(c1)O[C@H](CN(C)Cc1ccncc1)[C@H](C)CN([C@H](C)CO)S2(=O)=O,61,-28,-1
O=C(Nc1cc(F)ccc1F)N1CCCCN2[C@H](CO)[C@@H](c3ccc(-c4ccccc4)cc3)[C@H]2C1,36,-38,14
O=C(Nc1ccccc1)N[C@H]1CC[C@@H](CCNC(=O)c2ccccc2F)O[C@@H]1CO,22,7,14
CN(C)CC(=O)N[C@@H]1CC[C@@H](CCNC(=O)Nc2ccc(C(F)(F)F)cc2)O[C@H]1CO,12,-7,-89*
COc1ccccc1NC(=O)N[C@H]1CC[C@H](CCn2cc(-c3ccccc3)nn2)O[C@@H]1CO,29,-19,-3
C[C@H](CO)N1C[C@H](C)[C@@H](CN(C)C(=O)Nc2ccc(C(F)(F)F)cc2)OCCCC[C@H](C)Oc2ccc(NC(=O)C3CCCCC3)cc2C1=O,88,-86*,5
COc1ccccc1CNC(=O)C[C@H]1CC[C@@H](NC(=O)CC2CC2)[C@@H](CO)O1,-7,5,3
CO[C@H]1CN(C)C(=O)c2cc(NC(C)=O)ccc2OC[C@H](C)N(C(=O)C2CC2)C[C@@H]1C,i,13,-6
C[C@@H]1CN([C@@H](C)CO)C(=O)Cc2cc(NC(=O)c3ccncc3)ccc2O[C@@H]1CN(C)Cc1ccc(C(=O)Nc2ccccc2N)cc1,x,-85*,7
O=C(C[C@@H]1CC[C@@H]2[C@H](COC[C@@H](O)CN2Cc2cc(F)ccc2F)O1)N1CCc2ccccc2C1,65,-59,-5
COc1ccccc1CN1CC2(C1)[C@H](c1ccccc1)[C@@H](CO)N2Cc1ccccc1,x,-90*,29
COc1ccc(CN(C)C[C@@H]2OCCCC[C@H](C)Oc3ccc(NC(=O)Nc4ccc(C(F)(F)F)cc4)cc3C(=O)N([C@@H](C)CO)C[C@H]2C)cc1,69,-49,-83*
C[C@@H]1CCCCO[C@H](CN(C)C(=O)Cc2ccccc2)[C@@H](C)CN([C@@H](C)CO)C(=O)c2cc(NC(=O)Nc3ccc(C(F)(F)F)cc3)ccc2O1,69,-87*,-4
Cc1ccc(S(=O)(=O)NCC[C@H]2CC[C@H](NC(=O)c3cnccn3)[C@H](CO)O2)cc1,-31,-2,x
C[C@@H]1CCCCO[C@H](CN(C)CC2CCCCC2)[C@H](C)CN([C@@H](C)CO)C(=O)c2cc(NC(=O)Nc3ccccc3)ccc2O1,92,-67,0
CN1C[C@H]2[C@@H](c3ccccc31)[C@H](CO)N2C(=O)Nc1cccc(F)c1,33,-2,1
C[C@@H]1CCCCO[C@@H](CN(C)S(=O)(=O)c2ccc(Cl)cc2)[C@@H](C)CN([C@H](C)CO)C(=O)c2cc(NC(=O)Nc3ccc4c(c3)OCO4)ccc2O1,72,-88*,13
CCCNC(=O)N1C[C@@H](C)[C@H](OC)CN(C)C(=O)c2cc(NC(=O)CCC)ccc2OC[C@H]1C,46,-2,x
CO[C@@H]1CN(C)C(=O)c2ccc(NC(C)=O)cc2OC[C@@H](C)N(C(=O)c2cccnc2)C[C@H]1C,11,25,-1
COc1ccc(CN(C)C[C@@H]2OCCCC[C@H](C)Oc3ccc(NC(=O)NC4CCCCC4)cc3C(=O)N([C@H](C)CO)C[C@H]2C)cc1,65,-60,2
C[C@@H]1CCCCO[C@H](CN(C)S(=O)(=O)c2ccccc2)[C@@H](C)CN([C@@H](C)CO)C(=O)c2cc(NC(=O)C3CCCCC3)ccc2O1,45,-80*,-2
COc1ccc2c3c(n(C)c2c1)[C@@H](CO)N(Cc1ccccc1F)CC31CN(C(=O)C2CCCC2)C1,x,-58,8
